From PubChem BioAssay (NCATS)
Inconclusive results are not listed. Some of the results follow. Active and inactive are the calls of the source. Unless noted, calls follow the shape of the dose curve; as a rule, active = well fitted curve in the direction sought with a large enough effect; inconclusive = small, poorly fitted or top-dose-only effect, or another doubt; inactive = no such curve, though single readings can be large; an effect the other way counts as inactive or inconclusive.

Columns and labels:
[1] = molecular target: Lysosomal acid glucosylceramidase (Homo sapiens) (UniProt P04062); assay: Glucocerebrosidase-p2 (AID 348; in the data active = potency below about 10 µM; also: potency is read from the fitted curve at half-maximal effect); details: purified GBA, blue fluorogenic substrate, 40 min
Summary of the method: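 Compounds titrated from 0.6 nM upwards against 0.2 nM enzyme in pH 5.9 citric acid/KH2PO4, taurocholate, tween-20; blue fluorogenic substrate 80 uM, 40 min room temperature, stopped and read Ex 365/Em 440 for AC50.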

[2] = AP1 Signaling Pathway (AID 357; active = well fitted curve in either direction with a large enough effect, not every such curve was filed as active;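 also: ME-180 reporter cells stimulated with EGF at its EC50 level; % is scaled to controls: 0 for no effect and ±100 for the full control effect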); details: ME-180 AP-1-bla reporter, EGF-induced, beta-lactamase ratio, 5 h; at 7.69 µM (top of the series) unless noted
Summary of the method: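 Read-out was the 460nm/530nm emission ratio (excitation 405nm) after CCF4 loading for 2.5 hours at room temperature. Cells carried an AP-1-driven beta-lactamase reporter, were stimulated with EC50 EGF plus compound for 5 hours, and AC50 values came from titrations.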

[3] = molecular target: Cytochrome P450 1A2 (Homo sapiens) (UniProt P05177); assay: p450-cyp1a2 (AID 410; calls by dose curve; also: potency is read from the fitted curve at half-maximal effect); details: recombinant CYP1A2, luciferin-ME demethylation, luminescence; series mostly up to 57 µM
Summary of the method: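 Human CYP1A2 (20nM) demethylated Luciferin-ME at its Km (100uM) in 100mM KPO4. After 10 min compound preincubation, NADPH regeneration ran the reaction 60 min at room temperature. Luciferin was read by luminescence, normalized to 57 uM furafylline.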

[4] = NFAT Signaling Pathway (AID 444; active = well fitted curve in either direction with a large enough effect, not every such curve was filed as active;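 also: carbachol stimulus at about its EC50 of 1 µM final; % is scaled to controls: 0 for no effect and ±100 for the full control effect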); details: Jurkat NFAT-bla M1, carbachol, beta-lactamase ratio, 5 h; at 7.69 µM (top of the series) unless noted
Summary of the method: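 Jurkat cells with NFAT-driven β-lactamase reporter and co-expressed M1 receptor, stimulated with carbachol (final 1 uM, ~EC50), compound titration, 5 h at 37 °C. CCF4 loaded 1 h at RT; 460/530 nm ratio gave %activity and AC50.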

[5] = Stat Signaling Pathway (AID 446; active = well fitted curve in either direction with a large enough effect, not every such curve was filed as active;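 also: ME-180 cervical cancer cells given 40 pM IL-6 alongside compound; SIE-controlled beta-lactamase reporter measured as 460/530 nm FRET emission ratio; % is scaled to controls: 0 for no effect and ±100 for the full control effect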); details: ME-180 SIE beta-lactamase reporter, IL-6 stimulated, 5 h; series mostly up to 7.69 µM
Summary of the method: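 ME-180 cells carrying a SIE-driven beta-lactamase reporter are stimulated with 40 pM IL-6 for 5 h at 37C in the presence of compound. The 460/530 nm FRET substrate ratio is read after 2.5 h at RT. Data are normalised to 300 pM IL-6 and to 125 nM JAK inhibitor controls.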

[6] = molecular target: Glucocorticoid receptor (Homo sapiens) (UniProt P04150); assay: GR-EFC Redistribution (AID 451; calls by dose curve; also: potency is read from the fitted curve at half-maximal effect); details: CHO-K1 GR-EFC translocation, beta-gal luminescence, 2 h
Summary of the method: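 CHO-K1 cells expressing nuclear EA and GR-ED fragments of b-gal; compounds titrated up to 46 uM final, 2 h at 37 C. GR nuclear translocation read as complemented b-gal luminescence after 1 h RT detection.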

[7] = molecular target: Mitogen-activated protein kinase 10 (Mus musculus) (UniProt Q61831); assay: JNK3 AlphaScreen Assay (AID 530; active = well fitted curve in either direction with a large enough effect, not every such curve was filed as active;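 also: kinase came from lysate of stimulated human HepG2 cells; signal reports phosphorylation of biotinylated GST-cJun 1-79 at Ser73 with 10 µM ATP; % is scaled to controls: 0 for no effect and ±100 for the full control effect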); details: JNK3 lysate, c-Jun phosphorylation; series mostly up to 57.1 µM
Summary of the method: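 qHTS format: compounds tested as titrations against IL-1beta/TNF-alpha-activated HepG2 lysate JNK3 with biotin-GST-cJun substrate and 10 uM ATP at room temperature. Loss of anti-phospho-cJun AlphaScreen signal indicates inhibition.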

[8] = molecular target: Cytochrome P450 2C9 (Homo sapiens) (UniProt P11712); assay: qHTS Assay for Inhibitors and Substrates of Cytochrome P450 2C9 (AID 883); details: recombinant CYP2C9, luciferin-H luminescence, 60 min; series mostly up to 57.1 µM; also: potency is read from the fitted curve at half-maximal effect; nearly all actives have a fitted effect of over 60% in size
Summary of the method: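 Human CYP2C9 (10nM) with Luciferin-H at 100uM (its KM) in 25mM KPO4; compound preincubated 10 min at 37C, then NADPH regeneration for 60 min at 37C. Luciferin read by luminescence after detection reagent; normalized to 57uM sulphaphenazole as full inhibition.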

[9] = molecular target: Cytochrome P450 3A4 (Homo sapiens) (UniProt P08684); assay: qHTS Assay for Inhibitors and Substrates of Cytochrome P450 3A4 (AID 884); details: recombinant CYP3A4, Luciferin-PPXE luminescence; series mostly up to 57.1 µM; also: potency is read from the fitted curve at half-maximal effect; nearly all actives have a fitted effect of over 50% in size
Summary of the method: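 20 nM human CYP3A4 with 25 uM Luciferin-PPXE (at KM) in 200 mM KPO4, preincubated 10 min with compound; NADPH regeneration started a 60 min RT reaction. Luciferin detected by luminescence, normalized to 57 uM ketoconazole as full inhibition.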

[10] = molecular target: Cytochrome P450 3A4 (Homo sapiens) (UniProt P08684); assay: qHTS Assay for Activators of Cytochrome P450 3A4 (AID 885); details: recombinant CYP3A4, Luciferin-PPXE luminescence, 60 min; series mostly up to 57.1 µM; also: nearly all actives have a fitted effect of over 65% in size
Summary of the method: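 Human CYP3A4 (20 nM) with Luciferin-PPXE at 25 uM (its KM) in 200 mM KPO4; 10 min compound preincubation, then NADPH regeneration and 60 min reaction at RT. Luciferin read by luminescence; normalized to 57 uM ketoconazole full inhibition.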

[11] = molecular target: Rap guanine nucleotide exchange factor 3 (Homo sapiens) (UniProt O95398); assay: Confirmatory qHTS for antagonist of cAMP-regulated guanine nucleotide exchange factor 3 (EPAC1) (AID 1645880); details: EPAC1 Rap1B-BODIPY-GDP exchange, fluorescence; activity, negative = inhibition: at 115 µM (top of the series); also: nearly all actives have a fitted effect of over 55% in size; also: potency is read from the fitted curve at half-maximal effect;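 as to activity, negative = inhibition: plate controls were DMSO only for no effect and full effect of the ATA control for full effect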
Summary of the method: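 Nucleotide exchange uses 100 nM EPAC1, 250 nM RAP1B-BODIPY-GDP and 50 uM GDP, with compounds in a concentration-titration series. After 5 min at room temperature, fluorescence (480 nm ex/540 nm em) is read every 5 min for 30 min. Data are normalized to control ATA and DMSO.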

[12] = molecular target: Rap guanine nucleotide exchange factor 3 (Homo sapiens) (UniProt O95398); assay: Confirmatory qHTS for agonist of cAMP-regulated guanine nucleotide exchange factor 3 (EPAC1) (AID 1645881); details: EPAC1 Rap1B BODIPY-GDP exchange fluorescence; series mostly up to 154 µM; also: nearly all actives have a fitted effect of over 75% in size; also: potency is read from the fitted curve at half-maximal effect;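 as to activation: EPAC1 catalysed release of BODIPY-GDP from Rap1B seen as fluorescence loss; 100% = effect of cAMP agonist control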
[13] = molecular target: Rap guanine nucleotide exchange factor 4 (Homo sapiens) (UniProt Q8WZA2); assay: Confirmatory qHTS for agonist of cAMP-regulated guanine nucleotide exchange factor 4 (EPAC2) (AID 1645884); details: EPAC2 GEF activity, Rap1B-BODIPY-GDP fluorescence; series mostly up to 154 µM;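 also: nucleotide exchange releases bodipy-GDP from Rap1 and this lowers its fluorescence; nearly all actives have a fitted effect of over 65% in size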; also: potency is read from the fitted curve at half-maximal effect
[14] = molecular target: Rap guanine nucleotide exchange factor 4 (Homo sapiens) (UniProt Q8WZA2); assay: Confirmatory qHTS for antagonist of cAMP-regulated guanine nucleotide exchange factor 4 (EPAC2) (AID 1645885); details: EPAC2 Rap1B-BODIPY-GDP exchange fluorescence, biochemical; series mostly up to 12.7 µM; also: nearly all actives have a fitted effect of over 25% in size; also: potency is read from the fitted curve at half-maximal effect
[15] = molecular target: Rap guanine nucleotide exchange factor 3 (Homo sapiens) (UniProt O95398); assay: Counterscreen qHTS for antagonist of cAMP-regulated guanine nucleotide exchange factor 3 (EPAC1) (AID 1645888); details: Rap1B-BODIPY-GDP nucleotide exchange, fluorescence; series mostly up to 154 µM;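 also: fluorescence loss as bound BODIPY-GDP is released from Rap1B; % of control where 0% means no effect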
Summary of the method: (§1)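 Rap1B–BODIPY-GDP (250 nM) with 50 uM GDP; compounds pin-transferred to 9.74 nM–152 uM final (activator) or from 7.32 nM upwards (inhibitor). Fluorescence Ex/Em 480/540 nm read at 5 and 30 min, then after adding cAMP or buffer, at room temperature.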

[16] = molecular target: Tumor susceptibility gene 101 protein (Homo sapiens) (UniProt Q99816); assay: qHTS Assay for Iinhibitors of HIV-1 Budding by Blocking the Interaction of PTAP/TSG101: Hit Validation (AID 651600); details: PTAP peptide/TSG101 UEV interaction, biochemical assay; series mostly up to 57.5 µM; also: potency is read from the fitted curve at half-maximal effect; nearly all actives have a fitted effect of over 70% in size
Summary of the method: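 FITC-PTAP peptide (50 nM final) binding to Tsg101 binding domain (10 uM final) was measured by polarization after 20 min at r.t. with compounds, in 10 mM HEPES pH 7.5 buffer with 0.15 M NaCl and 0.01% Tween 20.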

[17] = molecular target: Rap guanine nucleotide exchange factor 3 (Homo sapiens) (UniProt O95398); assay: Counterscreen qHTS for agonist of cAMP-regulated guanine nucleotide exchange factor 3 (EPAC1) (AID 1645889); details: EPAC1 Rap1B-BODIPY-GDP exchange, fluorescence; series mostly up to 154 µM; also: nearly all actives have a fitted effect of over 40% in size; also: potency is read from the fitted curve at half-maximal effect; as to activation: % of control where 0% means no effect
Summary of the method: as §1

[18] = molecular target: Cytochrome P450 2C19 (Homo sapiens) (UniProt P33261); assay: qHTS Assay for Inhibitors and Substrates of Cytochrome P450 2C19 (AID 899); details: recombinant CYP2C19, luciferin-H EGE luminescence; series mostly up to 57.1 µM; also: potency is read from the fitted curve at half-maximal effect; nearly all actives have a fitted effect of over 60% in size
Summary of the method: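 5 nM human CYP2C19 with 10uM Luciferin-H EGE (at KM) in 50mM KPO4, compound preincubated 10 min at 37C, then NADPH regeneration for 60 min at 37C. Luciferin read by luminescence after detection reagent; normalized to 57uM ketoconazole as full inhibition.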

[19] = molecular target: DNA dC->dU-editing enzyme APOBEC-3G (Homo sapiens) (UniProt Q9HC16); assay: qHTS for inhibitors of Vif-A3G interactions: Validation (AID 588379); details: Vif-A3G protein interaction assay; series mostly up to 46.1 µM; also: 0% is about no effect
Summary of the method: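 HeLa cells stably expressing Vif and A3G-eYFP, 700 cells/well, incubated overnight at 37 deg C, then exposed to compound overnight at 37 deg C. Inhibition of Vif-mediated degradation read as increased yellow fluorescence (Ex 488/Em 500-530) by laser-scanning cytometry.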

[20] = molecular target: Vitamin D3 receptor (Homo sapiens) (UniProt P11473); assay: qHTS for Inhibitors of the vitamin D receptor (VDR): Hit Validation in Primary Screen (AID 602199); details: VDR-coactivator inhibition assay, qHTS confirmation; also: potency is read from the fitted curve at half-maximal effect
Summary of the method: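 Fluorescence polarization (Ex 620/Em 688 nm) of Alexa 647-SRC2-3 peptide with 800 nM VDR and 5 uM LG19078. Compounds at several concentrations, 2 h at room temperature.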

[21] = molecular target: Vitamin D3 receptor (Homo sapiens) (UniProt P11473); assay: qHTS for Inhibitors of the vitamin D receptor (VDR): Hit Validation using a Beta-Lactamase Assay (AID 602202); details: VDR beta-lactamase reporter cells, FRET ratio, cells co-treated with VDR agonist LG190178; series mostly up to 46.1 µM; also: % is scaled to controls: 0 for no effect and ±100 for the full control effect
Summary of the method: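 Stably transfected HEK293 cells expressing VDR-GAL4 DNA-binding domain fusion with UAS-driven beta-lactamase reporter, activated by agonist LG190178; compounds incubated 18 h, then FRET beta-lactam substrate 2 h; cleaved substrate read at 447 nm emission.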

[22] = qHTS for Inhibitors of the vitamin D receptor (VDR): Hit Validation using a Cytotoxicity Assay (AID 602204); details: cytotoxicity counter-screen, cell viability; series mostly up to 48.3 µM;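 also: plate controls were DMSO for no effect and high-concentration cycloheximide for full effect; nearly all actives have a fitted effect of over 75% in size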
Summary of the method: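 Cytotoxicity counterscreen measuring cellular ATP by CellTiter-Glo luminescence. Cells (20,000/well) plated 4 hours before compound addition, then exposed for 18 hours. Cycloheximide at high concentration as positive control, DMSO as negative.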

[23] = molecular target: DNA polymerase eta (Homo sapiens) (UniProt Q9Y253); assay: qHTS for Inhibitors of Polymerase Eta: Confirmatory Assay for Cherry-picked Compounds (AID 720502); details: Pol eta primer extension, TAMRA/BHQ fluorescence, 10 min; also: potency is read from the fitted curve at half-maximal effect
Summary of the method: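 Enzyme at 10 nM is mixed with pin-transferred compound and left 15 min at room temperature. Substrate (50 nM final) is then added, and plates are read at 0 min and after 10 min.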

Sequence of Cytochrome P450 3A4 (Homo sapiens) (P08684 whole entry, looked up): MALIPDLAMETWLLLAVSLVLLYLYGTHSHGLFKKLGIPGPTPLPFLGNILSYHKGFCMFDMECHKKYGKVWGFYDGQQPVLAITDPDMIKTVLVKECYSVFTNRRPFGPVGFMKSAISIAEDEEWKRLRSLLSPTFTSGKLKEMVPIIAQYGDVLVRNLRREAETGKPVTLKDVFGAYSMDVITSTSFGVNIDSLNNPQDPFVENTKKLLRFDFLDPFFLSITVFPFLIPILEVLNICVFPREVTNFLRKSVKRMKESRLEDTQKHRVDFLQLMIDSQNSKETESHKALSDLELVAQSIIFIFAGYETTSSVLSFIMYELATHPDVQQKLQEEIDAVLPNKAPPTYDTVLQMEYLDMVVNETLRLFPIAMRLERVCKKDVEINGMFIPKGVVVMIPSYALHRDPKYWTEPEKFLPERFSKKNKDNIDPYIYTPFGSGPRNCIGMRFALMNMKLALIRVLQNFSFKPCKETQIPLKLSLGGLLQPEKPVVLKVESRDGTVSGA
Sequence of Rap guanine nucleotide exchange factor 4 (Homo sapiens) (Q8WZA2 whole entry, looked up): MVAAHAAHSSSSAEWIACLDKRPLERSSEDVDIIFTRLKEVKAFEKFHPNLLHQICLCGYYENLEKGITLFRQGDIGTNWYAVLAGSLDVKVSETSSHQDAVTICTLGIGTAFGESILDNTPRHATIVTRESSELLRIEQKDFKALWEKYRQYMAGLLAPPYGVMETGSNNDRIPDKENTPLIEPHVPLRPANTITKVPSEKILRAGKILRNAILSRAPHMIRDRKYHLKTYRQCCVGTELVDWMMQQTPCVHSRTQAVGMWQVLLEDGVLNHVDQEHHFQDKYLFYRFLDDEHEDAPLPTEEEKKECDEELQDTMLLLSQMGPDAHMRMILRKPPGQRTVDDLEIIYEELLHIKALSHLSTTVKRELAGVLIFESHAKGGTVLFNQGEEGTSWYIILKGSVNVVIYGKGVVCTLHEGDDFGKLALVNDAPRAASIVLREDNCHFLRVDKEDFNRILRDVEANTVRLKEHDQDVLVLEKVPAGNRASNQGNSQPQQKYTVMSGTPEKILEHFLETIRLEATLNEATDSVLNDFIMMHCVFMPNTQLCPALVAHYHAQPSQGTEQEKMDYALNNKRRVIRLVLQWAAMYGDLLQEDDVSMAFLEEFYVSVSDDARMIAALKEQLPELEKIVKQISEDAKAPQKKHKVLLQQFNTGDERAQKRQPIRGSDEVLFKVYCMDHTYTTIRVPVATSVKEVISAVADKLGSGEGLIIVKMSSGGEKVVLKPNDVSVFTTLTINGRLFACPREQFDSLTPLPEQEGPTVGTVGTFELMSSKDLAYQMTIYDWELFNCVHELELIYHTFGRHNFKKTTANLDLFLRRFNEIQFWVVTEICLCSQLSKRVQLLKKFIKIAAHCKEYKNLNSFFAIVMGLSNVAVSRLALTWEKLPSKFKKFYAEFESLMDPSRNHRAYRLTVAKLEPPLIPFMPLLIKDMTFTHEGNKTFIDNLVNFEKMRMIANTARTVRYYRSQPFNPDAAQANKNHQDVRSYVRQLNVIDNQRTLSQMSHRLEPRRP
Sequence of Rap guanine nucleotide exchange factor 3 (Homo sapiens) (O95398 whole entry, looked up): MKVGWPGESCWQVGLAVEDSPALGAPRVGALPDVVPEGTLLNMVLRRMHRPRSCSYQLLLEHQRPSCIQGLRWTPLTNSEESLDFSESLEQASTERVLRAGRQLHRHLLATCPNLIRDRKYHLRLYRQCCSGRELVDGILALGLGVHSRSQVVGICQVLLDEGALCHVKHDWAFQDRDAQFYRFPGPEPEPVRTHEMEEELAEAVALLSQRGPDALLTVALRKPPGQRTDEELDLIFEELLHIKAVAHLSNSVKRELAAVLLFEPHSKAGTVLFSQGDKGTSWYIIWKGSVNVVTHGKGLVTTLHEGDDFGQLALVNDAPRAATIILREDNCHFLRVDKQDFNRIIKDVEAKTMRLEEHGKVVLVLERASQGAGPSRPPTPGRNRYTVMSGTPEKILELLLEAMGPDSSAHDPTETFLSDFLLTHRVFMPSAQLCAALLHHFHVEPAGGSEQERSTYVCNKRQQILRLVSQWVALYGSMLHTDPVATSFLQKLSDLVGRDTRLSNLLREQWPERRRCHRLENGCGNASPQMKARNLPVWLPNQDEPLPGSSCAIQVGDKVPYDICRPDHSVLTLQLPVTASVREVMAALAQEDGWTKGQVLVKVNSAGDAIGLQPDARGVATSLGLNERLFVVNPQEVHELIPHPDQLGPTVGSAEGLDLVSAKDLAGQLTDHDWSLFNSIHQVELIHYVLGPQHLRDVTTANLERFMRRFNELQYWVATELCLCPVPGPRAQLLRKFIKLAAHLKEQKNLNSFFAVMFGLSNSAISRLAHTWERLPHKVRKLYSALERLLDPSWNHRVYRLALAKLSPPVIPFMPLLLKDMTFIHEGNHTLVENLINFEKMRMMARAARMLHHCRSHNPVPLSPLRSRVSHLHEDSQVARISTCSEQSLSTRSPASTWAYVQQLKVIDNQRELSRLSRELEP
Sequence of Vitamin D3 receptor (Homo sapiens) (P11473 whole entry, looked up, the tested form may be a part): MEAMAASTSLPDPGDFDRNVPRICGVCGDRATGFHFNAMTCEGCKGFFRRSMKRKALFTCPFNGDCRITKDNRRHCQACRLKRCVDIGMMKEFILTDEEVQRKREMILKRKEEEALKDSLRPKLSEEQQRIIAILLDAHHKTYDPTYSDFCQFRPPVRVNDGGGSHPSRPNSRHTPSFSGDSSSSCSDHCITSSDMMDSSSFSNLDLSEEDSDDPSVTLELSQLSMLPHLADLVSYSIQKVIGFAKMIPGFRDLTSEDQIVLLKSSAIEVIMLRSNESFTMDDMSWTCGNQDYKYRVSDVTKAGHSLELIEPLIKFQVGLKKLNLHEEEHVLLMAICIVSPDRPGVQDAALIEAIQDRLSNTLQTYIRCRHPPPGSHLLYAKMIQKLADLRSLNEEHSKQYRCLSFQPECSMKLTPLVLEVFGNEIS
Sequence of Cytochrome P450 1A2 (Homo sapiens) (P05177 whole entry, looked up): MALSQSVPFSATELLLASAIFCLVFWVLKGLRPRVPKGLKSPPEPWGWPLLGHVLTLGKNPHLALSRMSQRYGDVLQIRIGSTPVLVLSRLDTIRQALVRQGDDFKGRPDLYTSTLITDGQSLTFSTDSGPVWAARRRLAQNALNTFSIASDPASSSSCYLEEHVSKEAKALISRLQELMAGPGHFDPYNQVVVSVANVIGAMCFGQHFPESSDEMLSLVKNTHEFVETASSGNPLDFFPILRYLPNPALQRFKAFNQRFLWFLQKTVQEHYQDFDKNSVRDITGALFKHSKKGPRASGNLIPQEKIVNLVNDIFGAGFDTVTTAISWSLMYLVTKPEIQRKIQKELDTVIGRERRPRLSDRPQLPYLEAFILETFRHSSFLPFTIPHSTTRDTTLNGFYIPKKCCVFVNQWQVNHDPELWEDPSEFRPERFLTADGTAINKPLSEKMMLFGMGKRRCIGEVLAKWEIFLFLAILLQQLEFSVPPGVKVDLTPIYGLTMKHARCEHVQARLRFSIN
Sequence of Cytochrome P450 2C9 (Homo sapiens) (P11712 whole entry, looked up): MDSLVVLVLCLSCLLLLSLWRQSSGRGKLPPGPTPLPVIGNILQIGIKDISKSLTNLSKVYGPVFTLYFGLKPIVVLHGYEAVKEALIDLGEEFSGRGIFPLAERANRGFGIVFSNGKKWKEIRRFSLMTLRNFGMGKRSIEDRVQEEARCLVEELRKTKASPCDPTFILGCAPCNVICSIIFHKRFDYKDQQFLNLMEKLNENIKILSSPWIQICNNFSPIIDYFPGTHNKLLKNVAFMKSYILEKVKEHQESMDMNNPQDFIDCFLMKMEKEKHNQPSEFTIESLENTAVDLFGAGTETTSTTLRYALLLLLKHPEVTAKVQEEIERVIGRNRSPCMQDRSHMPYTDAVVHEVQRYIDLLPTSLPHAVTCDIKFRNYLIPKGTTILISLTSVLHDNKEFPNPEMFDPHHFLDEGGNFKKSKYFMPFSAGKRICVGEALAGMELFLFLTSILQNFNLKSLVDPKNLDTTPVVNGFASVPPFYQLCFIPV
Sequence of Lysosomal acid glucosylceramidase (Homo sapiens) (P04062 whole entry, looked up): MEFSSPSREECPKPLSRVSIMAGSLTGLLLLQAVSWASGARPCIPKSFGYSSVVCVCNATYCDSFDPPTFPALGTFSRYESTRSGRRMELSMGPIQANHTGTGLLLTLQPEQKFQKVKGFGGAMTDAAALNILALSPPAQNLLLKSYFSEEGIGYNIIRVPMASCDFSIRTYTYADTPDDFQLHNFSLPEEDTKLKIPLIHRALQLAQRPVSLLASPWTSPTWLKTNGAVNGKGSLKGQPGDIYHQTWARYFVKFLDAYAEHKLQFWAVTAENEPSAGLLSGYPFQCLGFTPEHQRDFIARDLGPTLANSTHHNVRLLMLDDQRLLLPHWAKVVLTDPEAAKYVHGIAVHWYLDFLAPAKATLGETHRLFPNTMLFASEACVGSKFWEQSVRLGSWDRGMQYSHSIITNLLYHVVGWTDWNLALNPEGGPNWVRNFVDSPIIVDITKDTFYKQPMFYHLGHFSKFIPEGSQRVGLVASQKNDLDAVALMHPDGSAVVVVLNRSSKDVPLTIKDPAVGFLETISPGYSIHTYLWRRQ
Sequence of Tumor susceptibility gene 101 protein (Homo sapiens) (Q99816 whole entry, looked up, the tested form may be a part): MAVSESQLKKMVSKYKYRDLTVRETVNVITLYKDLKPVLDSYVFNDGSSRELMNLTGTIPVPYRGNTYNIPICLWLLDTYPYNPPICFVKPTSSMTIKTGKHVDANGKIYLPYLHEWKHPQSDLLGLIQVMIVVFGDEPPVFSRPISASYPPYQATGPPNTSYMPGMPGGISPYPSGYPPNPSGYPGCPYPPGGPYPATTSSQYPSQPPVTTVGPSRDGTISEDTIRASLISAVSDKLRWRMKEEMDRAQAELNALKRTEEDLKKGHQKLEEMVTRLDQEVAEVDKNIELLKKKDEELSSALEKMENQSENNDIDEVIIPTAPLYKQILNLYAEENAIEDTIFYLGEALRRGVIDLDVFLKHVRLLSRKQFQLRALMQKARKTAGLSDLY

O=C(c1cnccn1)N1CCC[C@@]2(CCN(c3cccc(-c4ccccc4)c3)C2)C1
active: Potency [3] 25.1 µM | Potency [8] 7.94 µM | Potency [9] 3.98 µM
inactive: Potency [1] > 11.4 µM | activity change, negative = inhibition [2] -18.4% | activity change, negative = inhibition [4] 7.34% | outcome [5] | Potency [6] > 46 µM | Potency [7] | outcome [10] | Potency [11] | Potency [12] | Potency [13] | Potency [14]

O=C(CN1C(=O)c2ccccc2C1=O)Nc1cc([N+](=O)[O-])ccc1O
inactive: Potency [11] | Potency [12] | Potency [13] | Potency [15]

Nc1ccc2cc3[nH]c4cc(N)ccc4c3nc2c1
active: Potency [16] 0.366 µM | Potency [12] 100 µM | Potency [13] 100 µM | Potency [17] 63.1 µM
inactive: Potency [11] | Potency [14]

CCn1c(O)c(/C=N/NC(=O)c2ccncc2)c(=O)n(CC)c1=S
active: Potency [12] 35.5 µM | Potency [13] 25.1 µM
inactive: Potency [11] | Potency [15]

CC(C)=CCc1c(O)cc(O)c2c1O[C@H](c1ccccc1)CC2=O
inactive: Potency [7] | outcome [10] | outcome [19] | Potency [11] | Potency [12] | Potency [13]
active: Potency [3] 0.316 µM | Potency [8] 3.16 µM | Potency [9] 12.6 µM | Potency [18] 1 µM | Potency [14] 39.3 µM

O=C(O)c1ccc2c(c1)C(=O)N(c1ccc(/C=C/C(=O)c3ccccc3)cc1)C2=O
inactive: Potency [21] | Potency [22] | Potency [12] | activation [13] 5.43% [at 17.1 µM, percent relative to cAMP agonist control] | Potency [14] | activation [17] 8.33% [at 30.8 µM]
active: Potency [20] 10.6 µM | Potency [23] 33.8 µM | Potency [11] 39.8 µM
